Potency, activity, negative = inhibition and activity change, negative = inhibition data for 41 compounds are collected here from PubChem BioAssay (Tox21).

A number with no mark means an inactive call. Inconclusive results are not listed. Activity calls are given as the source filed them. Calls come from the whole dose curve.

The target of experiment [1] is Acetylcholinesterase (Homo sapiens) (UniProt P22303). Put plainly: Acetylcholinesterase (AChE) small molecule antagonists: colormetric cell-based qHTS assay (AID 1347395). Note: nearly all actives have a fitted effect of over 30% in size. Note: potency is the fitted concentration of half-maximal effect. Put shortly: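 Cells (SH-SY5Y, 2,000 per well) are seeded and left overnight at 37 C. Compound is added for 30 min, then DTNB and acetylthiocholine for a further 90 min at 37 C before absorbance-based thiocholine detection.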
Sequence of Acetylcholinesterase (Homo sapiens) (P22303 whole entry, looked up): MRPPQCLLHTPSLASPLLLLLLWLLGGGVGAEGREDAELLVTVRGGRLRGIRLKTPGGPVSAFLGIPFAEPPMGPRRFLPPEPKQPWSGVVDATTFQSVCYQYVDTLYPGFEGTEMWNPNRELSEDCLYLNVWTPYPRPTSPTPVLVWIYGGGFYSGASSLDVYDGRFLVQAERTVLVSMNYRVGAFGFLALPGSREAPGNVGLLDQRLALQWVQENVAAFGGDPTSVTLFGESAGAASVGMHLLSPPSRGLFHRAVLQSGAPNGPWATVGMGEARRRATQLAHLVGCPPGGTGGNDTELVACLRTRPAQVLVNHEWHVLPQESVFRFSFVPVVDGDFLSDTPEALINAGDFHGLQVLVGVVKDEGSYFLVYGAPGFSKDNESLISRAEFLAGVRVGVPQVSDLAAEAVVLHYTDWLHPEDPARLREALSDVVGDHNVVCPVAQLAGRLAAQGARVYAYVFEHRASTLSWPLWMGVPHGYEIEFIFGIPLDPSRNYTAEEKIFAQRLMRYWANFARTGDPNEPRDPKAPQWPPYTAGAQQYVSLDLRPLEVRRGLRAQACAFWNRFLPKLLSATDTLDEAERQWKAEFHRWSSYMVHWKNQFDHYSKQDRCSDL

Experiment [2] shares this target. Put plainly: Acetylcholinesterase (AChE) small molecule antagonists: enzyme-based qHTS assay (AID 1347397). Note: nearly all actives have a fitted effect of over 55% in size. The following applies: Potency: AChE enzyme activity inhibition; outcome: AChE enzyme activity inhibition. Put shortly: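 Tox21 library chemicals are tested in qHTS format against recombinant human AChE. The enzyme, dispensed at 50 mU/mL, sits with compound for 30 min at room temperature. A DTNB–acetylthiocholine cocktail follows, and colour is read after 10 min.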
(Quantitative high-throughput screening tests each substance at several concentrations.)

Experiment [3] shares this target. Put plainly: Acetylcholinesterase (AChE) small molecule antagonists: fluorescence cell-based qHTS assay (AID 1347398). Note: nearly all actives have a fitted effect of over 50% in size. The conditions noted are these: Potency: AChE activity; outcome: AChE activity. In outline:
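Cellular AChE inhibition: SH-SY5Y cells treated with test chemical for 30 min at 37 C, then acetylthiocholine hydrolysis followed over 40 min at room temperature via thiocholine-reactive Thiolite Green fluorescence (490/520 nm).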

Experiment [4] has the same target. Kind of experiment: Acetylcholinesterase (AChE) small molecule antagonists: enzyme-based qHTS assay with human liver microsomes (AID 1347399). Note: nearly all actives have a fitted effect of over 60% in size. The conditions noted are these: Potency: qHTS inhibition; outcome: qHTS inhibition. Put shortly: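 Recombinant human AChE (50 mU/mL in the enzyme mix) and human liver microsomes (0.25 mg/mL final) were preincubated with compound and NADPH (0.25 mg/mL final) for 30 min at 37 C. Acetylthiocholine/DTNB was then added; thiocholine was read colorimetrically after 10 min at room temperature.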
% is set by controls: 0 for no effect and ±100 for the full control effect.

Regarding `NC(=O)C1CO1` (centres undefined), the Potency result in experiment [1], in experiment [2], in experiment [3] and in experiment [4] was “inactive” in each case.
Consider `O=C(Nc1cccc([N+](=O)[O-])c1)c1cc2ccccc2cc1O`, for which the Potency entry in experiment [1], in experiment [2], in experiment [3] and in experiment [4] was “inactive” throughout.
For the compound `CCc1cc(C2=C(C(=O)O)N(c3ccccc3C(F)(F)F)S(=O)(=O)c3ccccc32)cc2c1OCO2`, the Potency entry in experiment [1], in experiment [2], in experiment [3] and in experiment [4] was “inactive” throughout.
Regarding `CC[N+](CC)(CC)Cc1ccccc1`, the Potency entry in experiment [1], in experiment [2], in experiment [3] and in experiment [4] was “inactive” throughout.
Consider `C=C(C)C(=O)OCCC[Si](Cl)(Cl)Cl`, for which the Potency result in experiment [1], in experiment [2], in experiment [3] and in experiment [4] was “inactive” in each case.
As to `NC(=O)N1c2ccccc2CC(=O)c2ccccc21`, the Potency result in experiment [1], in experiment [2], in experiment [3] and in experiment [4] was “inactive” throughout.
Turning to `O=S(=O)(O)c1ccc2cc(O)c(S(=O)(=O)O)cc2c1`, the Potency entry in experiment [1], in experiment [2], in experiment [3] and in experiment [4] was “inactive” in each case.
Take `CCCCCCC1(C)CCC(=O)O1` (centres undefined): the Potency entry in experiment [1], in experiment [2], in experiment [3] and in experiment [4] was “inactive” in each case.
On to `OC[C@H]1O[C@@H]2O[C@H]3[C@H](O)[C@@H](O)[C@@H](O[C@H]4[C@H](O)[C@@H](O)[C@@H](O[C@H]5[C@H](O)[C@@H](O)[C@@H](O[C@H]6[C@H](O)[C@@H](O)[C@@H](O[C@H]7[C@H](O)[C@@H](O)[C@@H](O[C@H]8[C@H](O)[C@@H](O)[C@@H](O[C@H]9[C@H](O)[C@@H](O)[C@@H](O[C@H]1[C@H](O)[C@H]2O)O[C@@H]9CO)O[C@@H]8CO)O[C@@H]7CO)O[C@@H]6CO)O[C@@H]5CO)O[C@@H]4CO)O[C@@H]3CO`, for which the Potency result in experiment [1], in experiment [2], in experiment [3] and in experiment [4] was “inactive” in each case.
For `Nc1cccc(S(=O)(=O)O)c1`, the Potency result in experiment [1], in experiment [2], in experiment [3] and in experiment [4] was “inactive” throughout.
With `O=[N+]([O-])c1ccc(Cl)cc1Cl`, the Potency result in experiment [1], in experiment [2], in experiment [3] and in experiment [4] was “inactive” each time.
For `Cc1ccc(C(C)c2ccc(C)c(C)c2)cc1C`, the Potency result in experiment [1], in experiment [2], in experiment [3] and in experiment [4] was “inactive” each time.
`Cc1cncc(C)c1`: the Potency entry in experiment [1], in experiment [2], in experiment [3] and in experiment [4] was “inactive” throughout.
For `CCOC(=O)Nc1ccc2c(c1)N(C(=O)CCN1CCOCC1)c1ccccc1S2`, the Potency result in experiment [1], in experiment [2], in experiment [3] and in experiment [4] was “inactive” in each case.
Regarding `O=[N+]([O-])c1ccc(F)c(Cl)c1`, the Potency entry in experiment [1], in experiment [2], in experiment [3] and in experiment [4] was “inactive” in each case.
Turning to `O=C(O)CNC(=O)c1ccccc1I`, the Potency result in experiment [1], in experiment [2], in experiment [3] and in experiment [4] was “inactive” each time.
As to `CCOC(=O)[C@H](CCc1ccccc1)N[C@@H](C)C(=O)N1[C@H](C(=O)O)C[C@@H]2CCC[C@@H]21`, the Potency result in experiment [1], in experiment [2], in experiment [3] and in experiment [4] was “inactive” each time.
On to `CCCC(=O)OC/C=C(\C)CCC=C(C)C`, for which the Potency entry in experiment [1], in experiment [2], in experiment [3] and in experiment [4] was “inactive” each time.
As to `CCN1CCN(c2cc3c(cc2F)c(=O)c(C(=O)O)cn3C2CC2)CC1`, the Potency result in experiment [1], in experiment [2], in experiment [3] and in experiment [4] was “inactive” throughout.
On to `CC1CCC(C(C)(C)O)CC1` (centres undefined), for which the Potency result in experiment [1], in experiment [2], in experiment [3] and in experiment [4] was “inactive” each time.
Take `CC1=C(CC(=O)O)c2cc(F)ccc2/C1=C\c1ccc(S(C)(=O)=O)cc1`: the Potency entry in experiment [1], in experiment [2], in experiment [3] and in experiment [4] was “inactive” each time.
As to `S=C(SSSSSSC(=S)N1CCCCC1)N1CCCCC1`, the activity, negative = inhibition in experiment [1] was -0.568% [at 23.6 µM]. Besides, the activity change, negative = inhibition in experiment [2] is 0.13% [at 23.6 µM]; in experiment [3], -3% [at 23.8 µM]; in experiment [4] it was -2.6% [at 23.6 µM].
Consider `C=CCOCC(O)CO` (centres undefined), for which the Potency entry in experiment [1], in experiment [2], in experiment [3] and in experiment [4] was “inactive” throughout.
Consider `O=C(Cl)c1cccc([N+](=O)[O-])c1`, for which the Potency result in experiment [1], in experiment [2], in experiment [3] and in experiment [4] was “inactive” throughout.
Consider `Cc1nc(C)nc(N2C[C@@H](C)N(c3ccnc([C@@H](C)O)n3)[C@@H](C)C2)n1`, for which the Potency result in experiment [1], in experiment [2], in experiment [3] and in experiment [4] was “inactive” throughout.
As to `Cn1c(=O)c2c(ncn2CC(=O)O)n(C)c1=O`, the Potency entry in experiment [1], in experiment [2], in experiment [3] and in experiment [4] was “inactive” each time.
As to `Clc1cc(Cl)c(Cl)nc1Cl`, the Potency entry in experiment [1], in experiment [2], in experiment [3] and in experiment [4] was “inactive” throughout.
As to `CN(C)CCOc1ccccc1Cc1ccccc1`, the Potency result in experiment [1], in experiment [2], in experiment [3] and in experiment [4] was “inactive” in each case.
Regarding `COc1ccc(C2C(=O)c3ccccc3C2=O)cc1`, the Potency result in experiment [1], in experiment [2], in experiment [3] and in experiment [4] was “inactive” throughout.
For `COC(=O)Nc1nc2ccc(C(=O)c3ccccc3)cc2[nH]1`, the Potency result in experiment [1], in experiment [2], in experiment [3] and in experiment [4] was “inactive” each time.
As to `COC(C)OC`, the Potency entry in experiment [1], in experiment [2], in experiment [3] and in experiment [4] was “inactive” each time.
With `Cc1ccc(-c2ccccc2)cc1`, the Potency entry in experiment [1], in experiment [2], in experiment [3] and in experiment [4] was “inactive” throughout.
With `OC/C=C/CO`, the Potency in experiment [1] was 35.5 µM (active). For the same compound, the Potency entry in experiment [2], in experiment [3] and in experiment [4] was “inactive” throughout.
With `CC(C(=O)O)c1ccc2c(c1)Cc1cccnc1O2` (centres undefined), the Potency result in experiment [1], in experiment [2], in experiment [3] and in experiment [4] was “inactive” each time.
On to `COc1ccccc1NC(=O)c1cc2ccccc2cc1O`, for which the Potency entry in experiment [1], in experiment [2], in experiment [3] and in experiment [4] was “inactive” throughout.
Take `CCOC(=O)C1=NN(c2ccc(Cl)cc2Cl)C(C)(C(=O)OCC)C1` (centres undefined): the Potency result in experiment [1], in experiment [2], in experiment [3] and in experiment [4] was “inactive” each time.
As to `Cc1cccc(Br)c1`, the Potency entry in experiment [1], in experiment [2], in experiment [3] and in experiment [4] was “inactive” each time.
`NCCC(O)(P(=O)(O)O)P(=O)(O)O`: the Potency result in experiment [1], in experiment [2], in experiment [3] and in experiment [4] was “inactive” each time.
In the case of `CC/C=C/CCCCCCCCCCOC(C)=O`, the Potency result in experiment [1], in experiment [2], in experiment [3] and in experiment [4] was “inactive” in each case.
For the compound `O=S(=O)(O)c1cc(I)c(O)c2ncccc12`, the Potency entry in experiment [1], in experiment [2], in experiment [3] and in experiment [4] was “inactive” each time.
With `CC(=O)Nc1ccccc1C`, the Potency result in experiment [1], in experiment [2], in experiment [3] and in experiment [4] was “inactive” in each case.
